# The supplement of paper PMC6555819
# System: THRa:RXRa (NR concentration 90 nM, RXRa partner concentration 90 nM)
# Test: PBM binding z-score (relative to random genomic background probes); higher = stronger binding; sequences stand for … in GC…GCGATTGACAGCGTAGAATGAAGG
# How it was run: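 Binding z-scores were set against random background probes. The data came from custom Agilent 4×180K protein-binding microarrays carrying double-stranded probes with 34-nt variable regions, incubated 1 h with ligand-free nuclear receptor dimers. Partner-specific antibodies detected binding, and scanned fluorescence was regression-normalized.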
row,Sequence,PBM binding z-score
1,CGAACTAGGTTAAGGACAGTGAATCTCCGCACGC,3.11
2,CATACAGGGTCAGCTAGGCGAGAGTAGGGACGGC,3.05
3,ACAGACAGGTGATGTAGGTAACTCAGGCTATCAT,0.566
4,TGAATGAGGTTATAAGATCAGGTAACGTTGCAAA,2.61
5,TCTCGGAGGACACGAAAGGTCAGAGCTCGACATC,3.52
6,TCTCGGAGGACACGAAGGTCAGAGCATTCCAGAG,2.87
7,ATATGTAGGTTAAGGATCATTCAGGTTGGTTCGC,1.42
8,CAAACTAGGTCAAGAGGTAAAAGTCCGCTTCCCG,2.99
9,TCTCGGCGGACACGAAAGGTCAGAGCTCGACATC,2.55
10,AGAACGAGGGCAATGAGTTGATATCACGGGTGGC,1.17
11,CCTACTGGGCCATTCAGACGTCATTGATCATATG,-0.533
12,TTACCAAGGTGAGCTGAGTTCGTTGATCCAACTC,2.71
13,TCTTGTAGATCAAAGGTTAAGAACGCCGAAGCCT,1.53
14,TCTCGGAGGACACGAAGGTCAGACCTTTCCAGAG,3.08
15,ATCTCTAGGGAAAAGTTCAGTGAATCCCGAGGAT,0.24
16,CCTAGGAGGACAACAGGAGGTCAGAGCTGCCAGA,2.82
17,CCGACTGGGGCCGAAAGGTTACCATACCATCCGG,1.14
18,CAAACTAGGTGAAGAGGTCAAAGTCCGCTTCCCG,3.86
19,CCGACTGGGGCATAAGGTCACCATAAGCCAGCCC,4.08
20,CCTGGTTGGTCAAGGTCACACACGCTATAGGTAC,4.36
21,AATACAGGGTCACTAGGCCAGGGTAGGTACGAAT,3.41
22,GCTGCTAGGTCAGGTTGGTCAGCGAACGGGTACG,1.8
